According to PubChem BioAssay AID504635 (The Scripps Research Institute Molecular Screening Center, 2011):
Some of the results follow. Unmarked numbers belong to inactive results. Active and inactive are the calls of the source. Cut-off read from the data, not from the text of the source: active = inhibition above about 18%; inactive = the rest.

Molecular target: Troponin I, cardiac muscle (Homo sapiens) + Troponin T, cardiac muscle (Homo sapiens) + Troponin C, slow skeletal and cardiac muscles (Homo sapiens) (UniProt P19429+P45379+P63316)
Assay: cardiac RTF calcium sensitivity inhibitors, confirmation, biochemical, fluorescence readout (AID 504635)
Conditions: reconstituted cardiac thin filaments, at 7.15 µM, active compounds read high

SMILES	inhibition
C=CCNC(=O)COC(=O)c1ccccc1C(=O)N(C)C1CCCCC1	0.72%
COc1ccc(NC(=O)CC2COc3ccccc3O2)c(OC)c1 (stereo not given)	-2.46%
O=C(O)c1cccc(S(=O)(=O)Nc2ccc(O)cc2Sc2nc3ccccc3s2)c1	-6.09%
CC1CCCC(NC(=O)COC(=O)[C@@H]2CC(O)CN2S(=O)(=O)c2ccc3c(c2)OCCO3)C1C (stereo not given in full)	-1.77%
C/C(=N\NC(=O)C(N)=O)c1ccc2c(c1)OCCO2	-2.4%
Cc1cc(NC(=O)CCC(=O)N(CC(=O)NCC2CCCO2)c2ccccc2)no1 (stereo not given)	-4.68%
COC(=O)c1cccc(N(CC(=O)NCC2CCCO2)C(=O)CCC(=O)Nc2cc(C)on2)c1 (stereo not given)	-2.6%
Cc1ccc(NC(=O)NC2CCCCC2)cc1S(=O)(=O)N1CCOCC1	-0.15%
COc1cc(OC)cc(C(=O)NCC(=O)OCc2csc(-c3ccccc3)n2)c1	2.35%
CCCCn1c(=O)c(C(C)=O)c(O)c2ccccc21	-4.91%
COc1cccc(CNC(=O)C(=O)NCCC2CCCCN2S(=O)(=O)c2ccc(C)cc2)c1 (stereo not given)	-4.1%
O=c1ccc2c(-c3ccccc3S(=O)(=O)O)c3ccc(O)c(O)c3oc-2c1O	154% (active)
Cc1ccc(S(=O)(=O)N(CC(=O)Nc2cccc([N+](=O)[O-])c2)Cc2ccc(Cl)cc2)cc1	-1.82%
COC(=O)CCc1sc(Nc2ccc(Br)cc2)nc1-c1ccc(OC)cc1	1.8%
Cc1cccc(N(C(=O)Cc2cccs2)C(C(=O)NC2CCCC2)c2ccsc2)c1 (stereo not given)	-3.11%
